High-throughput results (PubChem)
Pf Dd2 inh: qHTS Primary assay for Inhibitors of Plasmodium falciparum Dd2 growth in vitro; P. falciparum Dd2 growth, SYBR Green, 72 h; AID 1347417, 2020; 120,000 compounds, 4.3% hits; Potency, µM (titrated, usually from 28.9 µM), most hits filed as inhibitors; active = well fitted inhibition curve with a large enough effect; also: nearly all actives have a fitted effect of over 65% in size
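Readout: SYBR Green fluorescence, 485 nm excitation, 535 nm emission, after ~16 h lysis at 37C. Before that, Dd2-infected red cells (2.5% hematocrit) grew 72 h with compound, 29 uM top final concentration.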
Large screens that a line does not name were inactive. The full list was thinned out, with hits kept by preference.

Cc1ccccc1Nc1c(-c2ccc(N3CCOCC3)cc2)nc2cccc(C)n12	Pf Dd2 inh 10µM
COc1ccc(CN(C)CC2CCN(CCc3ccc(F)cc3)CC2)cc1Cn1cccn1	Pf Dd2 inh 10µM
Cc1ccc(C)c(NC(=O)N2CCC(OC3CCN(S(C)(=O)=O)CC3)CC2)c1	none
CC(C)=CCC1(CO)CCCN(C(=O)c2cccn2C2CC2)C1 (stereo not drawn)	none
O=C(O)CCC(=O)N1Cc2ccccc2CC2(CCCN(CC3CCCCC3)C2)C1 (stereo not drawn)	none
CC(C)NC(=O)C[C@@H]1C[C@H]2O[C@H](CNC3CCC3)[C@@H](O)[C@H]2O1	none
COc1ccc2[nH]c(C(=O)N3CCC4(CC3)CC(O)CCO4)cc2c1 (stereo not drawn)	Pf Dd2 inh 11µM
CCc1cc(CNC(=O)c2cc(Cn3c(C)nc4ccccc43)[nH]n2)on1	none
COC(=O)CCC(=O)N1CCCC(N2CCN(c3cccc(Cl)c3)CC2)C1 (stereo not drawn)	none
O=C(c1c(F)cccc1Cl)N1C[C@@H](CO)[C@H](c2ccccn2)C1	none
COc1ccc(C(=O)N2CCC3(CC2)NC(=O)N(c2ccccc2Cl)N3)cc1F	none
CN1[C@@H](CCC(=O)NCc2cccs2)CNC(=O)[C@@H]2[C@H]1CCN2Cc1ccc(O)cc1	none
COc1cc(C2CC(=O)N(Cc3cccc(F)c3)c3ccccc3S2)cc(OC)c1OC (stereo not drawn)	Pf Dd2 inh 4.5µM
Cc1cnc(C(=O)NC2C[C@H]3CC[C@@H](C2)N3C(=O)c2ccc(C)s2)cn1 (stereo partly drawn)	none
COCc1cc(C[C@@H]2CC[C@H](O)[C@@H](CN(C(=O)Nc3ccc(OC)cc3)C(=O)Nc3ccc(OC)cc3)O2)no1	none
CCOc1ccc(CCNC(=O)C2CCCN(c3nnc(C)c4c(C)n(-c5ccccc5)nc34)C2)cc1 (stereo not drawn)	Pf Dd2 inh 7.9µM
COCCOC1CCN(S(=O)(=O)c2cn(C)cn2)CC1	none
O=C(NC[C@H]1Cn2c(-c3ccccc3)cnc2CO1)C1CCOCC1	none
CCOc1ccc(NC(=O)N2CCc3cc(OC)c(OC)cc3C2CNC(=O)CC(C)C)cc1 (stereo not drawn)	none
O=C([C@@H]1C[C@H](Oc2cccnc2)CN1)N1CCOCC1	none
COC[C@@H]1CN(Cc2cnn(C)c2C)C[C@H]1C(=O)NC1CC1	none
c1nc(-c2cc(NC3CCNCC3)nc3[nH]ccc23)c2sccc2n1	none
COc1ccc(OC2CN(C(=O)c3ccccc3)C2)cc1	none
O=C(O)C1(CCc2ccccc2)CCCN(c2ncnc3nc[nH]c23)C1 (stereo not drawn)	none
CNC(=O)CN(C)Cc1cc(Cl)ccc1OCC(O)CN1CCCCCC1 (stereo not drawn)	Pf Dd2 inh 2.8µM
CCCCOc1ccccc1C1CC(=O)Nc2ccc3ccccc3c21 (stereo not drawn)	Pf Dd2 inh 14µM
Cc1cnc(C2CC2)n1CCN	none
NCc1cccc(-c2ccc(O)cc2)c1	none
CC(C)(C)OC(=O)N1CCC(c2c(C(=O)N3CCOCC3)cnn2-c2cccc(F)c2)CC1	none
COc1cccc(-c2nc3c(c(SCC(=O)Nc4cc(C)ccc4C)n2)Cc2c(CO)cnc(C)c2O3)c1	none
Cc1noc(C)c1CC(=O)N1C[C@@H](COc2ccccc2)[C@H](C(N)=O)C1	none
COCCOc1ccc(C(=O)N[C@@H]2CN(C(=O)Nc3ccccc3)CCC[C@H]2O)cc1	none
COc1ccc(C(=O)N[C@@H]2C[C@H](Cn3cc(CN(C)C)nn3)[C@@H](O)[C@H]2O)cc1	none
COCCN1C(=O)c2ccccc2C(C(=O)NCc2ccccc2)C12CCCC2 (stereo not drawn)	none
CCCC1c2nccn2CCCN1C(=O)c1ccoc1C (stereo not drawn)	none
COc1cccc(C(=O)c2cn(CC(=O)NCCc3ccccc3)c3nc(C)ccc3c2=O)c1	none
COc1cccc(OCc2nc3ccccc3n2Cc2ccccc2)c1	none
CN(CC1CCOCC1)C(=O)c1c(F)cccc1Cl	none
CCc1c(C)c2ccc(O)c(CN3CCN(c4ccccc4)CC3)c2oc1=O	Pf Dd2 inh 1.26µM
COc1ccc(CNC(=O)[C@@H]2Cc3cn(CC4CC4)c4cccc(c34)[C@H](CC(C)C)N2)cc1	none
CCCn1c(C)cnc1CC1CCCN(C(=O)CCOC)C1 (stereo not drawn)	none
Cc1cc(C(=O)N2CCC(Cc3nc(-c4ccccc4)n[nH]3)C2)n(C)n1 (stereo not drawn)	none
COc1cccc(-c2nc(N3CCOCC3)cc3c2CN(CC(F)(F)F)C3=O)c1OC	none
CN1CCCCCCN(C(=O)NCCc2ccccc2)[C@H]2CCC[C@H]2C1=O	none
O=C(CCC1CCCN(S(=O)(=O)c2ccccc2F)C1)NCCc1ccccc1 (stereo not drawn)	none
COCC(=O)NC1(Cc2cc(-c3ccc(OC)cc3)on2)COC1	none
O=C(CN1C(=O)NC(c2ccc(Cl)cc2)C2=C1COC2=O)Nc1ccc(Cl)cc1F (stereo not drawn)	none
CC(=O)c1cc(CC(=O)N[C@@H]2COCC[C@@H]2OCc2ccccc2)cs1	none
COc1ccccc1CNC(=O)c1ccc(CN2C(=O)NC3(CCOCC3)C2=O)cc1	none
COc1ccccc1CCC(=O)NC1CCc2nn(CC3CC3)c(=O)n2CC1 (stereo not drawn)	none
CN1c2cccnc2CN(Cc2ccco2)CC[C@H]1CO	none
COc1ccc(-c2cn3c(n2)sc2cc(C(=O)NCCCN4CCCCCC4)ccc23)cc1	Pf Dd2 inh 8.9µM
CCOc1ccccc1NC(=O)C[C@H]1NC(=O)c2ccccc2NC1=O	none
CCOC(=O)c1c(NC(=O)COc2ccc(OC)cc2)sc(C(=O)N(CC)CC)c1C	Pf Dd2 inh 11µM
CCCCn1c(SCC(=O)Nc2cccc(OC)c2)nc2c(sc3ccccc32)c1=O	none
CCOc1ccc(C2=NC(c3cccs3)=Nc3ccc(CC)cc3N2)cc1OCC	Pf Dd2 inh 8.9µM
CC(=O)N[C@H]1CC[C@]2(C)CC[C@@H]([C@H](C)C(=O)NC(C)(C)C)[C@H](O)[C@H]2[C@@H]1C	none
CCOC(=O)c1[nH]c(C)c(CCC(=O)Nc2cc(C)ccc2OC)c1C	none
Oc1ccc(CCC2CCCCN2Cc2nc(Cc3cccc(F)c3)no2)cc1 (stereo not drawn)	Pf Dd2 inh 5µM
COc1ccc(-n2nc(C)c([C@@H]3C=C[C@@H](NCc4ccc(N(C)C)cc4)C3)c2C)cc1	Pf Dd2 inh 1.6µM
O=C(CN1CCCCCC1=O)NC1CCCc2nc(-c3cccnc3)ncc21 (stereo not drawn)	none
CCOC(=O)c1c(C)[nH]c(C)c1S(=O)(=O)N1CCCC(C(=O)NCc2ccc(C)cc2)C1 (stereo not drawn)	none
CCCCC1CCC(C(=O)N2CC(=O)Nc3ccc(Br)cc3C2c2ccc(F)cc2)CC1 (stereo not drawn)	Pf Dd2 inh 10µM
CCCCCC(=O)Nc1ccc([C@H]2OCC(=O)N[C@@H]2CO)cc1	none
CN(Cc1cc2ccccc2s1)C(=O)c1cc(CN2CCCC(O)C2)on1 (stereo not drawn)	none
COc1cccc(CC(=O)Nc2ccc3c(c2)CN(CCc2ccccc2)C(=O)C(C)O3)c1 (stereo not drawn)	none
COc1ncccc1-c1cc2c(ccn2CC2CCN(C)CC2)c(N2CCOCC2)n1	Pf Dd2 inh 8.91µM
CC(=O)Nc1ccc(NC(=O)c2ccc3c(c2)N(Cc2cccc(Cl)c2)C(=O)c2ccccc2S3=O)cc1 (stereo not drawn)	Pf Dd2 inh 11µM
c1ccc(-c2nc(-c3cnccn3)no2)c(OC2CCNC2)c1 (stereo not drawn)	none
C[S+](=O)([O-])c1ccc(-c2nc(C(=O)N3CCN(c4ncccn4)CC3)n3ccncc23)cc1	Pf Dd2 inh 11.2µM
O=C(CCS(=O)(=O)c1ccccc1)N(Cc1cccnc1)c1nc2ccc(F)cc2s1	none
CCC(=O)N1CCC(N2CC(OCC3CC3)C23CCOCC3)CC1 (stereo not drawn)	none
CN1CCN(c2cc(=O)c3ccnc(-c4cccc(F)c4)c3o2)CC1	none
